Source: PubChem
Nrf2 ARE act – activates Nrf2 signaling; AREc32 ARE-luciferase reporter (MCF7-derived line), luminescence, 24 h; Potency, µM (titrated, usually from 46.1 µM), usual class: activators; 410,000 tested, 0.31% active; also: nearly all actives have a fitted effect of over 65% in size
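AREc32_Fluc, 1000 cells/well, OPTI-MEM + 5% FBS, o/n 37 deg C 5% CO2; 23 nL cpd by pin tool, 24 hr; Steady-Glo 30 min RT, luminescence.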
A549 viability – counter-screen for Nrf2 inhibitors: cytotoxicity in A549 cells | A549 ARE-Fluc cells, CellTiter-Fluor viability, 18-24 h | Potency, µM (series often up to 46 µM), hits mostly inhibitors | 390,000 tested, 0.16% active | AID 504648
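Cytotoxicity counterscreen: CellTiter-Fluor fluorescence was measured in A549 ARE_Fluc cells after 18-24 h of compound exposure in a concentration series. The subsequent BugLite luminescent read reports ARE-luciferase activity.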
Nrf2 inh – inhibitors of Nrf2 signaling; A549 ARE-Fluc reporter, luciferase luminescence, 18-24 h; Potency, µM (highest dose often 46 µM), most hits filed as inhibitors; 360,000 tested, 2.1% active; AID 504444; also: nearly all actives have a fitted effect of over 60% in size
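In this cell-based qHTS, ARE-driven firefly luciferase in A549 cells reports Nrf2 activity; the luminescent signal after BugLite lysis is the measured value, with a prior CellTiter-Fluor read for cell health.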
ELG1 DNA repair – ELG1-dependent DNA repair inhibition | HEK293T ELG1-luciferase reporter, luminescence, 16 h; DNA damage induced by 5-fluorouridine | Potency, µM (doses to about 46.1 µM), usual class: inhibitors | 330,000 tested, 2.3% active | AID 504467; also: nearly all actives have a fitted effect of over 55% in size
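Cells (2,000 per well) received 5-fluorouridine plus test compound or DMSO and were incubated 16 hr at 37 °C, 5% CO2. Luciferase activity was read by luminescence 30 min after ONE-Glo addition; signal suppression marked inhibition of damage-induced ELG1 function.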
Large screens that a line does not name were inactive; ! = a repeat was not active. An excerpt weighted towards active compounds, which were near 3.7% of everything screened. Calls follow the shape of the dose curve; as a rule, active = well fitted curve in the direction sought with a large enough effect; inconclusive = small, poorly fitted or top-dose-only effect, or another doubt; inactive = no such curve, though single readings can be large; an effect the other way counts as inactive or inconclusive.

COc1ccc2c(C)nc(Nc3nc(-c4ccccc4)cc(=O)[nH]3)nc2c1	Nrf2 inh inconclusive, ELG1 DNA repair 4.1µM
O=C(COC(=O)Cc1ccc(Cl)cc1)NC1CCCC1	none
CCc1ccc(CNC(=O)c2c(C)oc3ncn(CC(C)C)c(=O)c23)cc1	Nrf2 inh inconclusive (no result: ELG1 DNA repair)
CNC(=O)[C@H]1O[C@@H](n2cnc3c(NCc4cccc(I)c4)nc(Cl)nc32)[C@H](O)[C@@H]1O	Nrf2 inh 18.4µM
CCCCCCn1c(C)nc2c(c1=O)c1nc3ccccc3nc1n2/N=C/c1ccco1	A549 viability inconclusive, Nrf2 inh 23µM, ELG1 DNA repair inconclusive
O=C(CCCCCn1c(SCc2ccncc2)nc2ccccc2c1=O)NCc1ccco1	ELG1 DNA repair 18.4µM
CCOc1ccc2nc(NC(=O)C3CCCN(S(=O)(=O)c4c(C)noc4C)C3)sc2c1 (stereo not drawn)	Nrf2 inh 21µM, ELG1 DNA repair inconclusive
C[C@H](CO)N1C[C@H](C)[C@@H](CN(C)C(=O)Nc2ccccc2)Oc2c(NC(=O)Cc3ccccc3)cccc2C1=O	none
COc1cccc(NC(=O)Cn2c3ccccc3c3nc4n(c(=O)c32)CCCS4)c1	ELG1 DNA repair inconclusive
CCC[C@H](CN[C@@H](CNC)[C@H](C)CC)NCCc1cc(C(F)(F)F)cc(C(F)(F)F)c1	ELG1 DNA repair 21µM
CCN(CC)S(=O)(=O)c1cccc(C(=O)N/N=C(\C)c2ccc(O)cc2O)c1	A549 viability inconclusive, Nrf2 inh 10.3µM, ELG1 DNA repair inconclusive
CCOC(=O)c1[nH]c2ccc(OC)cc2c1NC(=O)CN1CCSCC1	ELG1 DNA repair inconclusive
CCOC(=O)N1CCC(N(C(=O)Nc2ccc(Cl)c(Cl)c2)C(C)CC)CC1 (stereo not drawn)	A549 viability inconclusive, Nrf2 inh 15µM, ELG1 DNA repair inconclusive
CCOC(=O)C1=C(c2ccccc2)c2ccccc2N(S(=O)(=O)C(F)(F)F)C1C(=O)OCC (stereo not drawn)	ELG1 DNA repair 16µM
C=C(C)Cn1c(Sc2nc3ccccc3[nH]2)nc2c1c(=O)[nH]c(=O)n2C	ELG1 DNA repair 26µM
CN(C)S(=O)(=O)c1cccc(NC(=O)CSc2nc3ccccc3[nH]2)c1	Nrf2 inh 20.6µM, ELG1 DNA repair 13µM
CCOc1ccc(-c2noc(CSc3nnc(Cc4ccccc4)n3-c3cccc(C)c3)n2)cc1	A549 viability inconclusive, Nrf2 inh 25.9µM (no result: ELG1 DNA repair)
CCOc1ccccc1CNC(=O)C1CCN(c2nnc(C)c3c(C)n(-c4ccc(C)cc4)nc23)CC1	A549 viability inconclusive, Nrf2 inh 23µM!, ELG1 DNA repair inconclusive
O=C(NCc1ccccc1)c1ccc2c(=O)n(CC3CCCO3)c(=S)[nH]c2c1 (stereo not drawn)	Nrf2 inh inconclusive
O=C(NCc1ccccc1Cl)c1ccc(CS(=O)(=O)c2ccc(Br)cc2)o1	A549 viability inconclusive, Nrf2 inh 23.1µM (no result: ELG1 DNA repair)
NS(=O)(=O)c1ccc(CCNC(=O)CN2CCN(c3ccc(F)cc3)CC2)cc1	Nrf2 inh 16.4µM
CCN1C(=O)/C(=C\C=C2/C=CC=CN2CC)SC1=S	A549 viability 15µM, Nrf2 inh inconclusive, ELG1 DNA repair inconclusive
Cc1ccccc1C(=O)N1CCN(c2ccc(NC(=S)NC(=O)c3cccs3)cc2)CC1	ELG1 DNA repair 20.6µM
COc1ccccc1C(=O)NCC(=O)N=Nc1c(O)n(C(C)C)c2ccccc12	Nrf2 inh 23µM
c1cc(-c2cccs2)nc(-c2cccs2)c1	ELG1 DNA repair inconclusive
CC1CCC(NC(=O)c2ccc3c(c2)S(=O)(=O)c2ccccc2C3=O)CC1 (stereo not drawn)	Nrf2 inh 16µM (no result: ELG1 DNA repair)
COc1ccc(-c2cc(C(=O)OCC(=O)N3CCOCC3)c3ccccc3n2)cc1	ELG1 DNA repair 21µM
CC(C)C[C@@H]1COc2cccc(N3CCC[C@H]3CO)c2S(=O)(=O)N1	none (no result: A549 viability, Nrf2 inh, ELG1 DNA repair)
COc1ccccc1NS(=O)(=O)c1cccc(C(=O)N/N=C/c2ccc([N+](=O)[O-])o2)c1	Nrf2 ARE act inconclusive, Nrf2 inh inconclusive, ELG1 DNA repair inconclusive
COc1ccc(C(=O)N/N=c2\oc3ccccc3cc2C(=O)NCc2ccccc2)cc1	ELG1 DNA repair 10µM
O=S(=O)(c1cccc(Br)c1)N1CCN(CCc2ccccc2)CC1	ELG1 DNA repair inconclusive
COc1cccc(C2c3c(ncn(-c4ccc(Br)cc4)c3=N)Oc3ccc4ccccc4c32)c1 (stereo not drawn)	none (no result: Nrf2 ARE act, ELG1 DNA repair)
O=[N+]([O-])c1ccc(/C=N/Nc2nc(N3CCCCC3)nc(N3CCCCC3)n2)o1	A549 viability inconclusive, Nrf2 inh 18.4µM, ELG1 DNA repair 23.1µM
Cc1cc2c(s1)c1cnn(Cc3c(F)c(F)c(C)c(F)c3F)c(=O)c1n2C	none (no result: Nrf2 ARE act, ELG1 DNA repair)
COC(C(=O)Nc1ccc(S(=O)(=O)Nc2cccc3ccccc23)cc1)c1ccccc1 (stereo not drawn)	Nrf2 inh 23.1µM
COc1ccccc1C(=O)Nc1ccccc1N1CCN(C(=O)c2ccc(Cl)cc2)CC1	Nrf2 inh inconclusive, ELG1 DNA repair 15µM
Cc1c(CC(=O)NCCCC(=O)O)c(=O)oc2cc3c(cc12)CCC(C)(C)O3	Nrf2 inh 18.4µM, ELG1 DNA repair inconclusive
COc1ccc(S(=O)(=O)NCc2ccco2)cc1NC(=O)c1ccccc1	none
Cc1cccc(NC(=O)N(Cc2cc3cc(C)ccc3[nH]c2=O)CC2COCCO2)c1 (stereo not drawn)	ELG1 DNA repair 12µM
Cc1ccc(C)c(N2CCN(C(=O)CCCN3C(=S)NC(C)(C)CC3C)CC2)c1 (stereo not drawn)	Nrf2 inh 16µM, ELG1 DNA repair inconclusive
COc1ccc2cc(-c3cc(C(=O)OCC(=O)NC4CCS(=O)(=O)C4)c4ccccc4n3)ccc2c1 (stereo not drawn)	Nrf2 inh 12µM, ELG1 DNA repair inconclusive
Cc1ccc(C)c(OCCn2c(=O)c3c(ncn3C3CCCC3)n(Cc3ccccc3)c2=O)c1	Nrf2 inh inconclusive, ELG1 DNA repair 21µM
COc1ccc(-c2nc(CSCC(=O)NC3CC3)c(C)o2)cc1OC	none
CCn1ncc(Br)c1C(=O)Nc1ccccc1C(F)(F)F	none
N#CCCN(C(=O)COC(=O)C1=NNC(=O)CC1)c1ccccc1	none
O=C(CN1CCCC1)N/N=C/c1c(O)ccc2ccccc12	ELG1 DNA repair 5.17µM
CCC1CN(C(=O)N2CCC(C(=O)NCc3cc(OC)ccc3OC)CC2)c2ccccc2O1 (stereo not drawn)	none (no result: ELG1 DNA repair)
O=C(C[C@H]1C/C=C\CC[C@H](Cc2ccc(F)cc2)C(=O)O[C@@H](c2ccccc2)CNC1=O)N[C@@H](CO)Cc1ccccc1	A549 viability inconclusive, ELG1 DNA repair 9.2µM
O=C(Nc1cccc(Cl)c1Cl)C1CC(=O)N(c2ccc(Br)cc2)C1 (stereo not drawn)	Nrf2 inh 7.3µM
COc1cc(OC)cc(C(=O)Nc2cccc(-c3cn4ccsc4n3)c2)c1	none (no result: Nrf2 inh, ELG1 DNA repair)
CCOC(=O)c1cccc(NC(=O)CSc2nc3ccccc3c(=O)n2CCOC)c1	A549 viability inconclusive, Nrf2 inh inconclusive, ELG1 DNA repair 20.6µM
